A short description of assay [1]: growth inhibition of DIPG glioma cells, dose response, cell-based, SU-DIPG-XVII, MIPE5.0, CellTiter-Glo, qHTS (AID 1347060).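 On AC50: cells exposed to compound for 48 hours before viability readout.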 As to conditions: SU-DIPG-XVII viability, CellTiter-Glo ATP luminescence. On the technique in general: In ATP-based viability assays light output follows the ATP content of the culture.
The nature of assay [2]: growth inhibition of DIPG glioma cells, dose response, cell-based, SU-DIPG-XIII, MIPE5.0, CellTiter-Glo, qHTS (AID 1347064; cut-off not given, nearly all actives have AC50 up to about 23 µM;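 on AC50: cells exposed to compound for 48 hours before the viability read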). The conditions noted are these: SU-DIPG-XIII viability, CellTiter-Glo ATP luminescence.
A short description of assay [3]: viability loss in pontine glioma line – cell-based, SU-DIPG-XXV, MIPE5.0, CellTiter-Glo, qHTS, dose response (AID 1347065).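 Further: cells exposed to compound for 48 hours before ATP readout.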 The conditions noted are these: CellTiter-Glo ATP luminescence.
The nature of assay [4]: JHH-DIPG-1 glioma cell viability, MIPE5.0 library, CellTiter-Glo luminescence, qHTS (AID 1347067).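 Further: cells exposed to compound for 48 hours before readout.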 The conditions noted are these: JHH-DIPG-1 glioma viability, CellTiter-Glo ATP luminescence.
Assay [5] can be described thus: SU-DIPG-XXV glioma cell viability, MIPE5.0 library, qHTS (AID 1347068; cut-off not given, nearly all actives have IC50 up to about 30 µM;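 on IC50: cells exposed to compound for 48 hours before viability readout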). (Quantitative high-throughput screening tests each substance at several concentrations.)

Records with an inconclusive call do not appear. Active and inactive are the calls of the source. Unless noted, cut-off not given; nearly all actives show AC50 up to about 26 µM.

The values below come from PubChem BioAssay.

What is called AC50 is the concentration giving half of the maximal activity seen. The term IC50 denotes the midpoint of a concentration-inhibition curve.

For the compound `CCn1c(=O)c(-c2ccc(-c3cncs3)cc2Cl)cc2cnc(Nc3ccc(N4CCN(C)CC4)cc3)nc21`, the AC50 in assay [1] is 3.32 µM (active); in assay [2], 8.33 µM (active); in assay [3] it was 2.95 µM (active); in assay [4] it was 5.25 µM (active). In assay [5], the IC50 is 10.5 µM (active).
`CCCC1(CCC)CCC2(CCN(CCCN(CC)CC)C2)CC1`: the AC50 in assay [1] was 7.42 µM (active); in assay [2] it was 4.17 µM (active); in assay [3], 6.61 µM (active); in assay [4], 3.72 µM (active). In assay [5], the IC50 is 10.5 µM (active).
Taken in the same sequence, the figures for `COc1ccc(S(=O)(=O)N2CCc3cccc(-c4ccncc4)c32)cc1` were 0.468 µM (active), 0.295 µM (active), 0.332 µM (active), 0.332 µM (active) and 0.833 µM (active).
Take `NC(=O)c1ccc2nc(-c3ccc(C4(N)CCC4)cc3)c(-c3ccccc3)n2n1`: the AC50 in assay [1] is 13.2 µM (active); in assay [2], 6.61 µM (active); in assay [3], 7.42 µM (active); in assay [4] it was 7.42 µM (active). Moreover, the compound was classed as inactive in assay [5].
Consider `CC(=O)Nc1cc(Oc2ccc3c(nc(Nc4ccc(F)cc4F)n3C)c2C)ccn1`, for which the AC50 in assay [1] was 0.372 µM (active); in assay [2], 4.17 µM (active); in assay [3], 0.118 µM (active); in assay [4], 0.525 µM (active). Further, in assay [5], the IC50 was 1.05 µM (active).
For the compound `O=C(O)CNC(=O)c1ncc(-c2cccc(Cl)c2)cc1O`, the compound was called inactive in assay [1], in assay [2], in assay [3], in assay [4] and in assay [5].
For `Cc1[nH]c(/C=C2\C(=O)Nc3ccc(F)cc32)c(C)c1C(=O)NC[C@H](O)CN1CCOCC1`, the AC50 in assay [1] is 13.2 µM (active); in assay [2], 18.6 µM (active); in assay [3], 7.42 µM (active); in assay [4], 16.6 µM (active). Also, in assay [5], the compound was classed as inactive.
Taken in the same sequence, the figures for `O=S(=O)(Nc1ccc(-c2cccnc2)c2cccnc12)c1cccc(C(F)(F)F)c1` were 11.8 µM (active), 16.6 µM (active), 14.8 µM (active), 7.42 µM (active) and “inactive”.
As to `Cc1cnc(Nc2ccc(F)cc2Cl)nc1-c1c[nH]c(C(=O)NC(CO)c2cccc(Cl)c2)c1` (stereo not given), the AC50 was 3.32 µM (active) in assay [1], 5.9 µM (active) in assay [2], 2.09 µM (active) in assay [3] and 2.63 µM (active) in assay [4]. Also, the IC50 in assay [5] was 10.5 µM (active).
`Cc1ccc(S(=O)(=O)Nc2cc(-c3ccc(C#N)s3)ccc2C)cc1`: the half-maximal activity concentration (AC50) is 0.0468 µM (active) in assay [1], 0.0525 µM (active) in assay [2], 0.0332 µM (active) in assay [3] and 0.059 µM (active) in assay [4]. In addition, the IC50 in assay [5] is 0.0661 µM (active).
As to `COc1cc2c(cc1O)CCN[C@]21CS[C@@H]2c3c(OC(C)=O)c(C)c4c(c3[C@H](COC1=O)N1[C@@H]2[C@H]2c3c(cc(C)c(OC)c3O)C[C@@H]([C@@H]1O)N2C)OCO4`, the AC50 in assay [1] is 0.000382 µM (active); in assay [2], 0.00135 µM (active); in assay [3], 0.00152 µM (active); in assay [4], 0.000679 µM (active). The IC50 in assay [5] was 0.0241 µM (active).
Consider `CN1C(=O)[C@@H](NC(=O)c2n[nH]c(Cc3ccccc3)n2)COc2ccccc21`, for which the outcome in assay [1], in assay [2], in assay [3], in assay [4] and in assay [5] was inactive.
As for `CCS(=O)(=O)N1CCC([C@@H](C)n2c(C)c(C(=O)NCc3c(OC)cc(C)[nH]c3=O)c3ccccc32)CC1`, the result in assay [1], in assay [2], in assay [3], in assay [4] and in assay [5] was inactive.
Consider `C[C@@H]1N=C(N)NC(N(C)C)=N1`, for which the compound was called inactive in assay [1], in assay [2], in assay [3], in assay [4] and in assay [5].
In the case of `Nc1ncnc(Nc2ccc(OCc3ccccc3)c(Cl)c2)c1/C=N/OCCN1CCOCC1`, the AC50 in assay [1] was 23.5 µM (active); in assay [2], 16.6 µM (active); in assay [3], 16.6 µM (active); in assay [4], 18.6 µM (active). In assay [5], the IC50 is 14.8 µM (active).
In the case of `Cc1[nH]c(/C=C2\C(=O)Nc3ccc(F)cc32)c(C)c1C(=O)NCCN1CCCC1`, the AC50 in assay [1] was 12.9 µM (active); in assay [2] it was 7.23 µM (active); in assay [3] it was 6.45 µM (active); in assay [4], 10.2 µM (active). Also, the compound was called inactive in assay [5].
